Assay outcomes: PubChem, several laboratories
Pemphigus Ab inh: blocks pemphigus antibody binding to human desmoglein-3 | AID 588358 | DSG3-coupled beads, scFv-anti-DSG3-GFP binding, flow cytometry; hits give low values | 0.48% of 310,000 active | P32926 | binding (percent of control), % at 10 µM;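 active = binding more than 3 SD below its plate's average and above zero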;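 also: hits lower antibody fragment binding to DSG3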
rCAG binder: molecules binding r(CAG) RNA repeats; 1.3% of 370,000 active; inhibition, % at 3 µM; r(CAG) RNA repeat, TO-PRO-1 dye displacement fluorescence;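 active = inhibition above the plate cutoff, the mean of all test compounds on that plate plus 3 SD, cut at about 35% in these data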;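 also: 0% = DMSO alone and 100% = 100 µM mitoxantrone as full dye displacement; higher means more dye released from RNA so lower well fluorescence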
proKLK7 act: activates the human kallikrein-7 zymogen; P49862; 0.9% of 370,000 active; purified proKLK7, EDANS-DABCYL substrate fluorescence; 100% is mature enzyme control, 0% vehicle; AID 652039; activation, % at 7 µM;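 active = activation above the mean of all tested compounds plus 3 SD, computed per campaign excluding outliers beyond control limits, cut at about 13% in these data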
ADAM10 inh: inhibitors of human ADAM10; recombinant ADAM10, EDANS/DABCYL FRET peptide cleavage, 3 h; 0.62% of 370,000 active; inhibition, % at 7 µM;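 active = inhibition above a per-campaign cutoff equal to the mean of compounds falling between control-based bounds plus 3 SD, cut at about 20% in these data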;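 also: 0% = DMSO wells while the 100% control is not disclosed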
MPTP inh: permeability transition pore inhibition. isolated mouse mitochondria, Ca2+ swelling absorbance, 30 min. inhibition, % at 10 µM. 1.4% of 360,000 active;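 active = inhibition of 50% or more, scaled per plate between neutral and stimulator controls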;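 also: 0% = DMSO wells given calcium and 100% = 1 mM EGTA wells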
ADAM17 inh: inhibits human ADAM17; P78536; recombinant ADAM17, EDANS/DABCYL FRET peptide cleavage; inhibition, % at 6.95 µM; 0.83% of 370,000 active; AID 720648;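 active = inhibition above the mean of compounds lying between control limits plus 3 SD, set per campaign, cut at about 8.5% in these data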;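 also: 0% = DMSO-only wells as the low control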
Target sequence (P78536 215-824 limits assumed): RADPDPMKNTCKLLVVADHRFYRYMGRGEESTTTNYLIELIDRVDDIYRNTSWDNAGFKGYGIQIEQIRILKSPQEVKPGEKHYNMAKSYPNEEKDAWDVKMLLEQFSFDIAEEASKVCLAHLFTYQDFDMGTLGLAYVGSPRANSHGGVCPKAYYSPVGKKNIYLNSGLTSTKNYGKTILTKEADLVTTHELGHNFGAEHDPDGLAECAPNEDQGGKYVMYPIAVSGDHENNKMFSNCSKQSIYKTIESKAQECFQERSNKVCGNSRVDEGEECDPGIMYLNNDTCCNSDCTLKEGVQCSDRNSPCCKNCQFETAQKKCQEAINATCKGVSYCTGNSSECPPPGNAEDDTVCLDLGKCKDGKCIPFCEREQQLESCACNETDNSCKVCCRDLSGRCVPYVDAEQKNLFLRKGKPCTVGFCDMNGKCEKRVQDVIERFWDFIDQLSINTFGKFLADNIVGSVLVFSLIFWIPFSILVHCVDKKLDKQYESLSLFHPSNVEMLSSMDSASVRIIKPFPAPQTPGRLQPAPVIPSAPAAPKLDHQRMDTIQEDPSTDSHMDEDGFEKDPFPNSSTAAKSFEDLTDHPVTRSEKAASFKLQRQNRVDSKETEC
rCAG bind conf: r(CAG) RNA repeat binding, confirmation | AID 652065 | shares compounds with rCAG binder | TO-PRO-1 dye displacement fluorescence | inhibition, % at 3 µM | 70% of 4,300 active;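 active = inhibition above a per-plate cutoff, the mean inhibition of sample wells plus 3 SD, cut at about 35% in these data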;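 also: loss of TO-PRO-1 fluorescence as compound displaces dye from 1x1 AA loop RNA; 0% = DMSO only wells and 100% = 100 µM mitoxantrone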
DNA CAG counter: counter-screen for rCAG RNA binders: DNA CAG dye complex inhibitors | shares compounds with rCAG binder | d(CAG) DNA oligo TO-PRO-1 dye displacement, fluorescence | inhibition, % at 3 µM | 94% of 4,300 active;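 active = inhibition above its plate's cutoff, the mean test-well inhibition plus 3 SD, cut at about 4.8% in these data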;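 also: 0% = DNA dye mix with DMSO and 100% = 100 µM mitoxantrone; hits displace the dye from DNA and so lower well fluorescence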
dCAG dye DR: disrupts DNA CAG TO-PRO-1 complex in dose response; shares compounds with rCAG binder; DNA CAG/GTC duplex TO-PRO-1 dye displacement fluorescence; IC50, µM; 20% of 250 active; in the data active = IC50 below about 10 µM
Starred values were filed as active, the others as inactive; . = not tested or not shown. Shown are actives, neighbours in structure and some others; about 4.7% of the full set was active somewhere.

SMILES	Pemphigus Ab inh	rCAG binder	proKLK7 act	ADAM10 inh	MPTP inh	ADAM17 inh	rCAG bind conf	DNA CAG counter	others
O=C(OCC(=O)N1CCCCCC1)c1ccccc1Br	116	0	0	-4	0	-3	.	.
O=C(O)C(c1ccccc1)N1C(=O)/C(=C\c2ccc(-c3ccccc3Cl)o2)SC1=S (centres undefined)	106	45*	0	-1	2	-1	87*	63*
CNc1ccc(-c2cccc(C(C)=O)c2)cn1	.	2	-1	-32	0	-14	.	.
O=C1/C(=C2\C(=O)N(Cc3ccc(F)cc3)c3ccccc32)SC(=S)N1CCS(=O)(=O)O	101	75*	0	10	3	-1	83*	47*
CN1CCCCC(NC(=O)C2CCCCC2)C1=O (centres undefined)	.	2	0	2	.	-1	.	.
COc1cc(Cl)c(C)cc1NC(=O)CSc1sc2c(O)cc(=O)[nH]c2c1C#N	107	49*	-1	-3	1	-7	55*	30*
NC(=O)c1c(N)[nH]c(C(=O)c2ccccc2)c1-c1ccc2ccccc2c1	.	14	2	-22	.	-1	.	.
COc1cc(/C=N/Nc2ccc(Cl)c(C(=O)O)c2)ccc1OC(=O)c1ccccc1F	99	66*	1	-1	-2	-2	80*	47*
O=C(O)c1ccc(Cl)c(S(=O)(=O)N2CCC(Cc3ccccc3)CC2)c1	120	62*	0	0	1	0	45*	13*
Cc1onc(-c2ccccc2)c1C(=O)NN=Cc1cc(Cl)cc(Cl)c1O	.	29	-208	-217	.	-63	.	.
Cc1nc(COc2ccc(C(=O)NCc3ccccc3CN3CCCCC3)cc2)cs1	105	4	0	-3	0	-2	.	.
O=C(Nc1ccc(S(=O)(=O)Nc2nccs2)cc1)c1nn(-c2ccc(F)cc2)ccc1=O	93	46*	0	-1	0	-2	45*	20*
CCc1cc(C(=O)O)c(NC(=O)/C=C/c2ccc(OC)c(OC)c2)s1	96	56*	1	7	-3	6	40*	9.9*
C=CCN1C(=O)C(Cc2ccc(F)cc2)S/C1=N/N=C/c1cccs1 (centres undefined)	103	-1	0	2	-1	-1	.	.
COc1ccc(OC)c2sc(N(CCN(C)C)C(=O)c3ccc4ccccc4c3)nc12	104	0	0	3	-1	-4	.	.
Cc1cc(-c2nnc(SCC(=O)Nc3nc(-c4ccc(Cl)cc4)cs3)o2)no1	101	46*	-1	-2	2	-2	15	5.8*
O=C(Nc1cccc(-c2cccc(Cl)c2)c1)C1CCN(Cc2nccs2)CC1	99	4	1	8	2	3	.	.
COC(=O)C(C(=O)OC)c1ccccc1NC(=O)OCc1ccccc1	.	-2	-1	-20	0	0	.	.
C=CCOc1ccc(/C=C/C(=O)OCC(=O)N2CCC(c3ccccc3)=N2)cc1	98	1	0	-2	2	-4	.	.
COc1cc(C)c(/C=C/C(C)=C/C=C/C(C)=C/C(=O)O)c(C)c1C	100	47*	0	-3	-1	-6	54*	17*
CC(C(=O)O)N1C(=O)/C(=C/C=C/c2ccco2)SC1=S (centres undefined)	69*	83*	1	-13	-3	-5	79*	41*
COC(=O)[C@H](C(C)C)N(CCCc1cn(Cc2ccc(C)cc2)nn1)S(=O)(=O)c1ccc(F)cc1Br	.	3	0	14	.	8	.	.
